Screening data as filed in PubChem.
Only some compounds are listed: those with a hit (about 3.5% of all), similar ones and a draw of the others.
Pf apPOL block – Pf-apPOL DNA polymerase inhibition | AID 1794808 | inhibition, % at 10 µM | Recombinant Pf-apPOL, molecular beacon fluorescence, 1.5 h | 210,000 tested, 0.25% active
mHTT-CaM PPI inh – mHTT-calmodulin interaction abrogation. P42858. AlphaScreen His-mHTT/GST-CaM binding, luminescence. 190,000 tested, 3.6% active. AID 1671202. inhibition, % at 15 µM;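 also: 0% = both proteins with DMSO and 100% = one protein alone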
Active calls of the source: *. Rule as the data show it: active = inhibition above about 50%; inactive = the rest.

How did COc1ccc(C(=O)Nc2cccc(C)n2)c(OC)c1OC do in these assays?
Pf apPOL block: 0; mHTT-CaM PPI inh: -8

Results for CN(C)CCNC(=O)c1cn2cc(-c3ccc(F)c(Cl)c3)ccc2n1 ?
Pf apPOL block: 11; mHTT-CaM PPI inh: 93*

How did Cc1c(NC(=O)c2ncn[nH]2)cccc1-c1nc2ccccc2s1 do in these assays?
Pf apPOL block: -8; mHTT-CaM PPI inh: 51*

How did Cc1cccc(-n2nc3c(c2NC(=O)c2ccco2)CSC3)c1 do in these assays?
Pf apPOL block: 2; mHTT-CaM PPI inh: 72*

How did CC(C)N=C1/C(=C/c2ccc(C(C)(C)C)cc2)COC/C1=C/c1ccc(C(C)(C)C)cc1 do in these assays?
mHTT-CaM PPI inh: 33

What do the screens show for `Cc1ccc2nc(/C(C#N)=C/C=C/c3ccco3)[nH]c2c1`?
Pf apPOL block: -7; mHTT-CaM PPI inh: 67*

How did CCn1ccc2oc(C)c(C(=O)N3CCC(C)CC3)c2c1=O do in these assays?
Pf apPOL block: 0; mHTT-CaM PPI inh: -10

Results for COc1ccc2oc(=Nc3ccc(F)cc3F)c(C(=O)NC(C)=O)cc2c1 ?
Pf apPOL block: -4; mHTT-CaM PPI inh: 2

Results for Cc1ccc(N(C(=O)C2CCCO2)C2C=CS(=O)(=O)C2)cc1 (centres undefined) ?
Pf apPOL block: -5; mHTT-CaM PPI inh: -17

Results for COc1cc(NC(=O)CSc2nnc(-c3ccco3)c(-c3ccco3)n2)cc(OC)c1 ?
Pf apPOL block: -2; mHTT-CaM PPI inh: 97*

What do the screens show for `CN(C)c1ccc(NC(=O)CCC2CCCCC2)cc1`?
Pf apPOL block: -2; mHTT-CaM PPI inh: 63*

How did COc1ccc(C2/C=C\CN(C(=O)c3ccc(C)cc3)[C@@H](Cc3ccccc3)C(=O)N2Cc2ccc(F)cc2)cc1 (some centres undefined) do in these assays?
Pf apPOL block: -4; mHTT-CaM PPI inh: 16

What do the screens show for `CC(=O)N(C)Cc1nn(-c2ccccc2)c2c1CN(Cc1ccccc1F)CC2`?
Pf apPOL block: -10; mHTT-CaM PPI inh: 68*

Results for Cc1ccc(CNCc2csc(N3CCN(C(=O)c4cccs4)CC3)n2)cc1 ?
Pf apPOL block: -6; mHTT-CaM PPI inh: 11

What do the screens show for `O=C1CC[C@@H](OCc2ccccc2)CCN1CC[C@H](Sc1ccccc1)c1ccccc1`?
Pf apPOL block: -1; mHTT-CaM PPI inh: 59*

Results for COc1ccccc1C1C2=C(CCCC2=O)Nc2nc(SCc3ccccc3Cl)nn21 (centres undefined) ?
Pf apPOL block: -4; mHTT-CaM PPI inh: 9

What do the screens show for `O=C(COc1ccc(F)cc1)N1CCC(c2nc(C3CC3)n[nH]2)CC1`?
Pf apPOL block: -3; mHTT-CaM PPI inh: -4

What do the screens show for `Cc1ccc(NCc2ccc(Cl)nc2)c(NCc2ccc(Cl)nc2)c1`?
Pf apPOL block: -4; mHTT-CaM PPI inh: 54*

What do the screens show for `Clc1cccc(C2Oc3ccccc3C3CC(c4ccccc4)=NN32)c1` (centres undefined)?
mHTT-CaM PPI inh: -7

What do the screens show for `CCN1CCN(c2ncc3c(n2)CCN(Cc2cc(Br)cs2)C3)CC1`?
Pf apPOL block: -1; mHTT-CaM PPI inh: 34

How did O=C(N/N=C\c1ccco1)c1cnccn1 do in these assays?
mHTT-CaM PPI inh: inactive

What do the screens show for `COc1cccc(C2CC(c3cc(C)ccc3C)=NN2C(=O)CN2CCOCC2)c1` (centres undefined)?
Pf apPOL block: -8; mHTT-CaM PPI inh: 47

How did CCN(CC)c1ccc(C(=O)N2CC(C(=O)NC)C3(CCCC3)C2)cc1 (centres undefined) do in these assays?
Pf apPOL block: 2; mHTT-CaM PPI inh: 0

How did CC(CCc1ccccc1)NC(=O)c1csc(-c2ccncc2)n1 (centres undefined) do in these assays?
Pf apPOL block: -1; mHTT-CaM PPI inh: 79*

Results for Cc1ccccc1OCC(=O)N1CC(CN(C)C)C2(CCOCC2)C1 (centres undefined) ?
Pf apPOL block: -9; mHTT-CaM PPI inh: -7

What do the screens show for `O=C(NCCCN1CCOCC1)C1CCc2sc(C(=O)N3CCCC3)cc2C1` (centres undefined)?
Pf apPOL block: -9; mHTT-CaM PPI inh: -4

How did O=C(c1ccc([N+](=O)[O-])cc1)N1CCN(Cc2c[nH]c3ccccc23)CC1 do in these assays?
Pf apPOL block: -2; mHTT-CaM PPI inh: 20

How did Cc1scc2nc(C(=O)N3CCC(C)CC3)nc(N3CCOCC3)c12 do in these assays?
Pf apPOL block: -20; mHTT-CaM PPI inh: 6

Results for C[C@@H]1CC=C[C@H]2[C@H]1C(=O)N(Cc1ccccc1)[C@H]2c1ccoc1 ?
Pf apPOL block: 1; mHTT-CaM PPI inh: 15

What do the screens show for `CC(C(=O)Nc1ccc(Cl)cn1)(c1ccccc1)c1ccccc1`?
Pf apPOL block: -4; mHTT-CaM PPI inh: -6

How did Cc1cc(C)c2sc(N(CCN(C)C)C(=O)c3ccccc3[N+](=O)[O-])nc2c1 do in these assays?
Pf apPOL block: 6; mHTT-CaM PPI inh: 84*

What do the screens show for `Cc1ccc(C)c(N=C2C(=O)Nc3ccc(Br)cc32)c1`?
Pf apPOL block: -6; mHTT-CaM PPI inh: 11

What do the screens show for `CC1=Nc2ccccc2C1=Cc1sc(=N)n(-c2nccs2)c1O`?
Pf apPOL block: 0; mHTT-CaM PPI inh: 100*

How did COc1ccc(NS(=O)(=O)c2ccc3[nH]c4c(c3c2)CCCC4)cc1 do in these assays?
Pf apPOL block: -5; mHTT-CaM PPI inh: 80*

How did Cc1ccsc1/C=C1N=C(/C=C/c2ccc([N+](=O)[O-])cc2)OC\1=O do in these assays?
Pf apPOL block: 3; mHTT-CaM PPI inh: 18

What do the screens show for `COc1ccc(-c2cc3nc(C)cc(Nc4ccc(C(N)=O)cc4)n3n2)cc1OC`?
Pf apPOL block: 12; mHTT-CaM PPI inh: 22

How did CC(CC(=O)Nc1nc2c(s1)CCCC2)c1ccccc1 (centres undefined) do in these assays?
Pf apPOL block: -2; mHTT-CaM PPI inh: 6

Results for COc1cc(OC)cc(-c2nnc(NC(=O)c3ccc(S(=O)(=O)N(C)C)cc3)o2)c1 ?
Pf apPOL block: -2; mHTT-CaM PPI inh: 6

What do the screens show for `Cc1ccc(N2N=NC3C(=O)N(c4ccc(F)cc4)C(=O)C32)cc1C` (centres undefined)?
Pf apPOL block: 0; mHTT-CaM PPI inh: -6

What do the screens show for `COc1ccc(C2CC(=O)Nc3n[nH]c(-c4ccccc4)c32)cc1` (centres undefined)?
Pf apPOL block: -2; mHTT-CaM PPI inh: -1

Results for Cc1nc(-c2cnccn2)nc2c1CCC(=O)N2Cc1ccccc1 ?
Pf apPOL block: -1; mHTT-CaM PPI inh: 9

What do the screens show for `CCC1(C)N=C(c2ccc3c(c2)OCO3)CC(c2ccccc2O)N1` (centres undefined)?
Pf apPOL block: -5; mHTT-CaM PPI inh: 83*

How did CC1(C)C(C=C(Cl)Cl)C1C(=O)Nc1sc2c(c1C(N)=O)CCCC2 (centres undefined) do in these assays?
Pf apPOL block: 1; mHTT-CaM PPI inh: 100*

What do the screens show for `CCc1ccc(CNC(=O)c2ccc3c(c2)N(C)C(=O)C2CCCCN32)cc1` (centres undefined)?
Pf apPOL block: -2; mHTT-CaM PPI inh: 20

How did Cc1cccc(NC(=O)Cc2nc(-c3ccccn3)n[nH]2)c1 do in these assays?
Pf apPOL block: -12; mHTT-CaM PPI inh: 99*

What do the screens show for `CC(C)(Oc1ccc(Cl)cc1)C(=O)NCCc1ccccc1`?
Pf apPOL block: 0; mHTT-CaM PPI inh: -38
